Some test systems named below: NCI-H23 lung; NCI-H226 lung; NCI-H322M lung; HOP-62 NSCLC; NCI-H460 lung; NCI-H522 lung; A549/ATCC NSCLC; 786-0 renal; COLO 205 colon; DU-145 prostate; K-562 leukemia; MALME-3M melanoma; MDA-MB-231 breast; RXF 393 renal; SF-268 CNS; SF-295 CNS; SF-539 CNS; UACC-257 melanoma; M14 melanoma; HCT-15 colon.
Holding throughout (experiment): NCI-60 one-dose screen, 48 h (100 = growth as untreated, 0 = no growth, -100 = all killed)
Holding throughout (details): 10 µM unless noted

About 83,000 compounds went through this panel and 20% of them were active in at least one assay; those are over-represented in the sample as a whole.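 Plates (96-well) were seeded with cells, treated with compound at one concentration, and incubated for 48 hours before percent growth was determined.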 A number with no mark means an inactive call. Active and inactive are the calls of the source. How the source made its calls: active means growth percent below 10; inactive means the rest.

As to `Nc1c2ccccc2nc2ccccc12` (tested in a mixture with another compound), the growth was 19.2% in the assay with NCI-H23 lung; 11% with NCI-H226 lung; 29.8% in the assay with NCI-H322M lung; 25.8% in the assay on HOP-62 NSCLC; 4.41% (active) with NCI-H460 lung; -22.3% (active) with NCI-H522 lung. In addition, the growth in the assay on A549/ATCC NSCLC is 4.37% (active); in the assay with 786-0 renal, 32.5%; with COLO 205 colon, 2.36% (active); in the assay on DU-145 prostate it was 19.4%; in the assay with K-562 leukemia, 15.3%; with MALME-3M melanoma it was 27%. The growth in the assay with MDA-MB-231 breast was 15.9%; with RXF 393 renal, -2.81% (active); in the assay on SF-268 CNS it was 19.2%; with SF-295 CNS, 24.4%; in the assay with SF-539 CNS it was 27.5%; with UACC-257 melanoma, -11.3% (active). The growth with M14 melanoma is 17.1%; in the assay on HCT-15 colon, 14.7%.

As to `NC(=Nc1ccccc1)SCCCCSC(N)=Nc1ccccc1`, the growth in the assay with NCI-H23 lung was 71.2%; in the assay on NCI-H226 lung, 95%; in the assay with NCI-H322M lung, 85.2%; in the assay on HOP-62 NSCLC, 82.2%; in the assay on NCI-H460 lung, 101%; with NCI-H522 lung, 79.1%. The growth with A549/ATCC NSCLC was 85.1%; with 786-0 renal, 79.5%; in the assay with COLO 205 colon, 125%; in the assay with DU-145 prostate, 93.5%; in the assay on K-562 leukemia, 44.5%; with MALME-3M melanoma, 102%. Further, the growth in the assay on MDA-MB-231 breast is 67.5%; in the assay on RXF 393 renal it was 73.6%; in the assay with SF-268 CNS it was 90%; with SF-295 CNS, 77.5%; with SF-539 CNS, 114%; in the assay on UACC-257 melanoma, 101%. Moreover, the growth in the assay with M14 melanoma was 84.6%; in the assay on HCT-15 colon, 83.1%.

As to `N#CCNc1ccccc1N`, the growth in the assay on NCI-H23 lung is 86.6%; with NCI-H226 lung, 101%; with NCI-H322M lung, 82%; in the assay on HOP-62 NSCLC, 85.2%; in the assay with NCI-H460 lung, 101%; in the assay with NCI-H522 lung it was 65.4%. Also, the growth with A549/ATCC NSCLC was 92.2%; in the assay with 786-0 renal it was 99%; in the assay on COLO 205 colon, 90.2%; in the assay on DU-145 prostate, 106%; in the assay on K-562 leukemia it was 97.3%; with MALME-3M melanoma, 96.2%. Further, the growth with MDA-MB-231 breast is 101%; with RXF 393 renal, 110%; in the assay on SF-268 CNS, 102%; in the assay on SF-295 CNS, 106%; in the assay with SF-539 CNS, 103%; with UACC-257 melanoma, 98.3%. The results for the growth with M14 melanoma and in the assay with HCT-15 colon were 93.4% and 108%, respectively.

As for `C[C@@H]1CC[C@H]2[C@@H](C)C(O)O[C@@H]3O[C@]4(C)CC[C@@H]1[C@]32OO4` (stereo not given in full), the growth in the assay on NCI-H23 lung was 15.4%; in the assay on NCI-H226 lung it was 69.8%; with NCI-H322M lung, 68.9%; in the assay on HOP-62 NSCLC it was 59.4%; in the assay on NCI-H460 lung, 30.6%; with NCI-H522 lung, -8.88% (active). The growth in the assay with A549/ATCC NSCLC is 41.5%; in the assay on 786-0 renal, 46.1%; in the assay with COLO 205 colon it was 6.72% (active); with DU-145 prostate it was 75.1%; with K-562 leukemia, 10.8%; with MALME-3M melanoma it was 28.3%. For the same compound, the growth in the assay with MDA-MB-231 breast was 77.4%; in the assay on RXF 393 renal, 49.3%; in the assay on SF-268 CNS, 52.7%; in the assay on SF-295 CNS, 26.4%; in the assay with SF-539 CNS, 33.6%; with UACC-257 melanoma, 38.3%. The results for the growth in the assay with M14 melanoma and in the assay on HCT-15 colon were 29.8% and 10.7%, respectively.

`O=C(Nc1ncc([N+](=O)[O-])s1)c1cccc([N+](=O)[O-])c1`: the growth in the assay on NCI-H23 lung is 9.05% (active); in the assay on NCI-H226 lung it was 29.3%; in the assay with NCI-H322M lung, 35.9%; with HOP-62 NSCLC it was 25.3%; in the assay on NCI-H460 lung, 43.4%; with NCI-H522 lung it was 8.27% (active). Moreover, the growth is 81.8% in the assay with A549/ATCC NSCLC; 18% in the assay with 786-0 renal; 77% in the assay with COLO 205 colon; 84.6% in the assay with DU-145 prostate; 23.3% with K-562 leukemia; 40.3% in the assay with MALME-3M melanoma. Moreover, the growth is 62.3% in the assay on MDA-MB-231 breast; 25.1% in the assay with RXF 393 renal; 64.2% in the assay on SF-268 CNS; 23.3% in the assay with SF-295 CNS; 28.4% in the assay with SF-539 CNS; 58.6% in the assay on UACC-257 melanoma. In addition, the growth was 44% in the assay on M14 melanoma and 47.8% with HCT-15 colon.

Turning to `CN(C)c1ccc2[nH]c3c(C(N)=O)cc(=O)c(=O)c=3oc2c1`, the growth was 34.9% in the assay with NCI-H23 lung; 87.7% in the assay on NCI-H226 lung; 109% in the assay on NCI-H322M lung; 20.7% in the assay on HOP-62 NSCLC; 38.4% with NCI-H460 lung; 11.2% in the assay with NCI-H522 lung. For the same compound, the growth with A549/ATCC NSCLC is 33.8%; in the assay with 786-0 renal, 80.4%; in the assay with COLO 205 colon, 101%; with DU-145 prostate, 71.9%; with K-562 leukemia, 7.27% (active); in the assay on MALME-3M melanoma, 87.7%. The growth is 62.6% in the assay with MDA-MB-231 breast; 52.1% in the assay with RXF 393 renal; 79.8% in the assay on SF-268 CNS; 78.9% in the assay with SF-295 CNS; 7.15% (active) in the assay with SF-539 CNS; 91% in the assay on UACC-257 melanoma. The growth with M14 melanoma is 61.5%; in the assay with HCT-15 colon, 24.8%.

For the compound `COc1ccc(-c2csc(NC(=O)c3cc(OC)c(OC)c(OC)c3)n2)cc1`, the growth in the assay on NCI-H23 lung is 114%; in the assay with NCI-H226 lung, 94.1%; in the assay with NCI-H322M lung, 99.1%; in the assay with HOP-62 NSCLC, 91.2%; in the assay with NCI-H460 lung, 103%; in the assay with NCI-H522 lung it was 107%. Also, the growth was 102% in the assay with A549/ATCC NSCLC; 102% with 786-0 renal; 105% in the assay on COLO 205 colon; 112% in the assay with DU-145 prostate; 113% with K-562 leukemia; 96.2% in the assay on MALME-3M melanoma. For the same compound, the growth in the assay on MDA-MB-231 breast is 109%; with RXF 393 renal, 87.9%; in the assay with SF-268 CNS it was 102%; in the assay with SF-295 CNS, 91.9%; in the assay on SF-539 CNS, 112%; in the assay with UACC-257 melanoma it was 98.5%. The values for the growth with M14 melanoma and in the assay on HCT-15 colon were 116% and 107%, respectively.

The record behind these values is PubChem BioAssay (NCI).
